Data taken from PubChem BioAssay (NCATS).
Several values for one entry are separate records, joined by “and”; a condition that tells them apart may be missing. Identical values can stand only once. Results filed as inconclusive are left out. Unmarked numbers belong to inactive results. Activity calls are given as the source filed them. Calls come from the whole dose curve; as a rule, active = well fitted cell-killing curve with a large enough effect; inconclusive = small, poorly fitted or top-dose-only effect, or effect the other way, or another doubt; inactive = no such curve, though single readings can be large or run the other way.

test: Identifying Small Molecule Inhibitors of Pancreatic Cancer Stem Cells (Panc1, Spheroid) (AID 1259359); details: Panc1 spheroid cancer stem cell viability; series mostly up to 46.1 µM; viability, % of control: at the top concentration;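 note: compound exposure lasted 48 h before reading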
Text: Progenitor-like cancer cells, often referred to as cancer stem cells (CSC), are believed to be the drivers of therapeutic resistance and rapid recurrence. CSCs are postulated to reside in specific niches characterized by low oxygen tension, limited nutrient supply, and high redox load. Selectively targeting CSC, alone or in combination with cytotoxic agents, as a means to produce durable remissions is an appealing concept. Modeling these cells in in vitro setting is an important step in finding new therapies and/or targets. Multiple reports highlight that forcing cells in culture into 3-dimensionaly architectures (spheroids) re-establishes key progenitor-like transcriptional signatures. Pancreatic cancer is among the diseases with the most dismal outlook which is driven, largely, by recurance following front-line therapies. […] In hopes of deriving new insight into the targeting of these pancreatic CSCs we examined three established pancreatic cancer cell lines in cytotoxicity assays versus a collection of approved and investigational drugs. Importantly, we screened these lines as traditional monolayer (2D) and spheroid (3D) formats to gain an appreciation of agents with differential activity.
Multicellular tumor spheroids from Panc1, MiaPaCa-2, and the primary low-passage tissue culture line SB.06 were seeded in stem cell media (SCM) in nonadherent 6-well plates coated with hydrogel (Corning Life Sciences, Chelmsford, Mass) and pancreatic spheres generated for 14 days before screening. Cells were seeded into 1536-well solid-bottom white tissue culture treated Greiner Bio One Plates (789173-F) using a MultiDrop Combi (Thermofisher Scientific) dispenser and a small sterile cassette. One column was media alone to be used as a :"no cells" control. The plates were then covered with sterilized stainless steel gasketed lids from Kalypsys. After allowing cells to attach for 4 hours, 23 nL of test compound or control (negative control DMSO and positive control 9.2 uM Bortezomib-final) were added from a 1536-well polypropylene compound source plate to each well using a 1536 head pin tool from Kalypsys. Cells were then incubated for 48 hours at 37C, 95% relative humidity and 5% CO2. After 48 hours, plates were removed from the incubator and 3 uL of CellTiter-Glo (Promega) was added using an Aurora Flying Reagent Dispenser Bioraptor. Plates were incubated at room temperature for 10 minutes prior to reading the luminescence on the Viewlux (PerkinElmer). The relative luciferase units are used to calculate the percent activity using the activity of DMSO in the cells and no cells columns for normalization of no inhibition and full inhibition respectively.
Potency is the fitted concentration of half-maximal effect.

Row | Structure (SMILES) | Potency | viability, % of control [%]
1 | COc1cc2c(Oc3ccc(-c4cnc(Nc5ccc(F)cc5)n(C)c4=O)cc3F)ccnc2cc1OCCCN1CCOCC1 | 11.8 µM (active) | 
2 | CC1(O)CC(c2nc(-c3ccc4ccc(-c5ccccc5)nc4c3)c3c(N)nccn23)C1 (stereo not drawn) | 0.148 µM (active) | 
3 | CC1=C(CO)C(=O)O[C@@H]([C@@H](C)[C@H]2CC[C@H]3[C@@H]4C[C@H]5O[C@]56[C@@H](O)C=CC(=O)[C@]6(C)[C@@H]4CC[C@]23C)C1 | 1.05 µM (active) | 
4 | COCCn1c2c([n+](Cc3cnccn3)c1C)C(=O)c1ccccc1C2=O |  | -3.99
5 | CC1(C)OC2=C(C(=O)c3ccccc3C2=O)[C@H](NCc2ccccc2)[C@H]1O | 0.743 µM (active) | 
6 | CN1CCN(c2cc(C(=O)Nc3ccc4c(c3)-c3c(c(C(N)=O)nn3-c3ccc(F)cc3)CC4)c(Cl)cn2)CC1 | 23.5 µM (active) | 
7 | COC(=O)[C@]12CCC(C)(C)C[C@@H]1[C@@H]1C(=O)C=C3[C@@]4(C)C=C(C#N)C(=O)C(C)(C)[C@@H]4CC[C@@]3(C)[C@]1(C)CC2 | 1.18 µM (active) | 
8 | CC[C@@H]1C(=O)N(C)c2cnc(Nc3ccc(C(=O)NC4CCC(N5CCN(CC6CC6)CC5)CC4)cc3OC)nc2N1C(C)C (stereo partly drawn) | 0.0093 µM (active) | 
9 | C=CCn1c(=O)c2cnc(Nc3ccc(N4CCN(C)CC4)cc3)nc2n1-c1cccc(C(C)(C)O)n1 | 0.418 µM (active) | 
10 | COC(=O)c1ccc2c(C(=Nc3ccc(N(C)C(=O)CN4CCN(C)CC4)cc3)c3ccccc3)c(O)[nH]c2c1 | 13.2 µM (active) | 
11 | CCOc1cc2ncc(C#N)c(Nc3ccc(F)c(Cl)c3)c2cc1NC(=O)C=CCN(C)C | 16.6 µM (active) | 
12 | O=C(NC1CCNCC1)c1[nH]ncc1NC(=O)c1c(Cl)cccc1Cl | 1.32 µM (active) and 1.05 µM (active) | 
13 | Cc1[nH]c2ccccc2c1CCNCc1ccc(C=CC(=O)NO)cc1 | 0.59 µM (active) | 
14 | CCN1CCN(CC(=O)Nc2ccc(-c3cccc4c(=O)cc(N5CCOCC5)oc34)c3sc4ccccc4c23)CC1 | 16.6 µM (active) | 
15 | CC(C)C[C@H](NC(=O)CNC(=O)c1cc(Cl)ccc1Cl)B(O)O | 0.0935 µM (active) | 
16 | CC[C@@H]1C(=O)N(C)c2cnc(Nc3ccc(C(=O)NC4CCN(C)CC4)cc3OC)nc2N1C1CCCC1 | 0.0083 µM (active) | 
17 | CN1CC[C@@H](c2c(O)cc(O)c3c(=O)cc(-c4ccccc4Cl)oc23)[C@@H](O)C1 | 0.132 µM (active) | 

Row | Structure (SMILES) | Potency | viability, % of control [%]
18 | CC(C)(C)c1cnc(CSc2cnc(NC(=O)C3CCNCC3)s2)o1 | 0.418 µM (active) | 
19 | Cc1[nH]nc2ccc(-c3cncc(OC[C@@H](N)Cc4ccccc4)c3)cc12 | 9.35 µM (active) | 
20 | CNC(=O)c1cc(Oc2ccc(NC(=O)Nc3cc(C(C)(C)C)nn3-c3ccc4ncccc4c3)c(F)c2)ccn1 | 13.2 µM (active) | 
21 | O=c1[nH]nc(Sc2ncc([N+](=O)[O-])s2)n1-c1ccc2c(c1)OCCO2 | 5.26 µM (active) | 
22 | COc1cc2ncnc(Nc3ccc(F)c(Cl)c3)c2cc1NC(=O)C=CCN1CCCCC1 | 23.5 µM (active) | 
23 | O=C(Nc1cc(C(F)(F)F)cc(C(F)(F)F)c1)c1cc(Cl)ccc1O | 0.372 µM (active) | 
24 | CN(C)CC=CC(=O)Nc1cc2c(Nc3ccc(F)c(Cl)c3)ncnc2cc1O[C@H]1CCOC1 | 11.8 µM (active) | 
25 | CC(=O)OCC(=O)[C@@]1(O)[C@H](C)C[C@H]2[C@@H]3C=C(C)C4=Cc5c(cnn5-c5ccccc5)C[C@]4(C)[C@@H]3[C@@H](O)C[C@@]21C | 14.8 µM (active) | 
26 | Nc1cc(C(F)(F)F)c(-c2cc(N3CCOCC3)nc(N3CCOCC3)n2)cn1 | 0.833 µM (active) | 
27 | Cc1nc2cnc3ccc(C#Cc4cccnc4)cc3c2n1-c1ccc(C(C)(C)C#N)cc1 | 18.7 µM (active) | 
28 | CCN(CC)CCCCNc1ncc2cc(-c3cc(OC)cc(OC)c3)c(NC(=O)NC(C)(C)C)nc2n1 | 18.7 µM (active) | 
29 | C=CC(=O)Nc1cc2c(Nc3ccc(F)c(Cl)c3)ncnc2cc1C#CC(C)(C)N1CCN(C)CC1 | 5.26 µM (active) | 
30 | COc1cc(=C2C=c3ccccc3=N2)[nH]c1=Cc1[nH]c(C)cc1C | 1.48 µM (active) | 
31 | CC(C)c1ccc(Cn2ccc3c4c(N)nc(NC5CC5)nc4ccc32)cc1 | 5.26 µM (active) | 
32 | CC(NCc1ccc2c(c1)nc(NC(=O)c1ccc(-c3cn[nH]c3)s1)n2CC(C)(C)O)C(C)(C)C (stereo not drawn) | 0.166 µM (active) | 
33 | Cc1cccc(C=NNc2cc(N3CCOCC3)nc(OCCc3ccccn3)n2)c1 | 23.5 µM (active) | 
